Vaccinia pol inh = blocks vaccinia virus processive DNA synthesis; in vitro processive DNA synthesis, absorbance read-out; stronger effect = lower value; normalized absorbance, % (no concentration beside the values); 0.94% of 46,000 active; in the data active = normalized absorbance mostly below about 85%, no sharp cut-off; inactive = mostly above about 86%
Starred values were filed as active, the others as inactive; ! = not active in a repeat. This excerpt belongs to a sample that is enriched for hits.

SMILES | Vaccinia pol inh
COc1ccc2cc3cc(C(=O)NCCCN4CCCCCC4)oc3nc2c1 | 63*
O=C1/C(=C/C2CCCO2)CC/C1=C\C1CCCO1 (stereo not drawn) | 14*
Oc1ccccc1/C=N/c1ccccn1 | 96
COc1ccc2c(c1)C=C(C(=O)Nc1ccccc1)CO2 | 103
Cc1cc(C)n(Cc2c(Cl)cccc2Cl)n1 | 86
Cc1cccc2sc(NN)nc12 | 61*
Cc1ccc(Sc2cn[nH]c2C)cc1 | 73*
NC(=O)C1CCN(c2ncccn2)CC1 | 118
CCOC(=O)C1=CN(c2ccc(C)cc2)C=C(C(=O)OCC)C1c1cccs1 | 100
CCn1c2ccccc2c2nc3ccccc3nc21 | 90*
CC1=C(C(=O)OCc2ccccc2)C(c2ccc[nH]2)C(C#N)=C(S)S1 (stereo not drawn) | 100
CC(C)(C#N)N1CCN(c2ccccc2)CC1 | 112
CN1C/C(=C\c2ccc3c(c2)OCO3)C(=O)/C(=C/c2ccc3c(c2)OCO3)C1 | 97
Cc1cccc2nc(CBr)cn12 | 103
Oc1c(Cl)cc(Cl)cc1Sc1cc(Cl)cc(Cl)c1O | 60*
CC(=O)OC1C(c2ccccc2)=NN(C(C)=O)C1c1ccccc1 (stereo not drawn) | 97
O=C(O)c1ccccc1SC/C=C/c1ccccc1 | 83*
O=C1c2cccnc2C(=O)N1Cc1ccc(S(=O)(=O)NC2CCCC2)cc1 | 103
CCc1ccc(OCCCC(=O)Nc2ncn[nH]2)cc1 | 101
N#Cc1c(-c2ccccc2)cc(-c2ccccc2)nc1N | 100
O=C(NCCCN1CCOCC1)c1ccccc1 | 100
O=C(ON1C(=O)c2cccc3cccc(c23)C1=O)c1ccncc1 | 106
CCOC(=O)c1oc2ccccc2c1CO | 77*
CCOc1ccc(/C=C2\SC(N3CCCC3)=NC2=O)cc1 | 100
CN(Cc1ccccc1)C(=O)COC(=O)Cc1c(Cl)cccc1Cl | 108
SMILES | Vaccinia pol inh
N#CC(C#N)=C(C#N)c1ccc(N(c2ccccc2)c2ccccc2)cc1 | 92
O=c1oc2ccccc2n1CNc1ccccn1 | 100
CC(=O)n1c2ccc(C)cc2c2nc3ccccc3nc21 | 93
CCSC1=C(C#N)C(=O)NC(C(C)C)S1 (stereo not drawn) | 94
NC(=NCc1ccccc1)NC(=O)c1nc(Cl)c(N)nc1N | 59*!
CC(C)CN(CC(C)C)Cn1c(=O)oc2ccccc21 | 99
O=C(O)c1ccc(N=Cc2cn(Cc3ccccc3)c3ccccc23)cc1 | 101
COc1ccc(S(=O)(=O)Cc2ccc(C(=O)N3CCOCC3)o2)cc1 | 98
C=CCC1(Nc2ccccc2)CCCCC1 | 102
Cc1ccc(NS(=O)(=O)c2c(C)ccc3nsnc23)cc1 | 100
CCn1c2ccccc2c2cc(C=Nc3cccc(C#N)c3)ccc21 | 77*
CC(=O)N1[C@@H](C2C(=O)NN=C2C)C[C@H](C)N1c1ccccc1 (stereo partly drawn) | 100
CSc1nc2ccccc2n1CC(=O)N(c1ccccc1)C(C)C | 107
O=C(NC12CC3CC(CC(C3)C1)C2)n1ncc2cc(Cl)ccc21 | 103
CC1CCc2nc(NC(=O)CN3C(=O)CCC3=O)sc2C1 (stereo not drawn) | 101
CCC(C)C(NCc1c(O)ccc2c(C)cc(=O)oc12)C(=O)O (stereo not drawn) | 100
COc1ccc(C(=O)COC(=O)C23CC4CC(CC(C4)C2)C3)cc1 | 82
Brc1ccccc1C=Nc1cccc2cnccc12 | 81
CCOC(=O)c1sc(Nc2ccccc2)nc1C | 98
CCOc1ccc(N2C(=O)CC(N(Cc3ccc(Cl)cc3)C(=O)c3ccc(Cl)cc3)C2=O)cc1 (stereo not drawn) | 100
O=C(c1nc(-c2ccc(Cl)cc2)n2c1CCCCC2)N1CCc2ccccc21 | 107
O=C1Nc2ccccc2/C1=C\c1cn(CC(=O)N2CCCC2)c2ccccc12 | 93
CCN1CCCC1CNC(=O)c1nnc(Cc2cccc(F)c2)o1 (stereo not drawn) | 108
COC(=O)c1c(N2C(=O)C=CC2=O)sc2c1CCC(C)C2 (stereo not drawn) | 96
COc1ccc2cc3cc(C(=O)NCc4ccco4)oc3nc2c1 | 87
SMILES | Vaccinia pol inh
COc1ccc(Nc2nc(N3CCN(CCO)CC3)nc3c2cnn3C)cc1Cl | 38*
Cc1cc(NCCNc2ccccc2)c2ccc3ccccc3c2n1 | 72*
O=C(NO)c1cccc2c1-c1ccccc1/C2=N/O | 73
CCCCN1CN=C(Nc2nc(C)c3ccccc3n2)NC1 | 96
CCOc1ccc2nc(NN)sc2c1 | 22*
CN(C)c1ccc(/C=C2\SC(=O)NC2=O)cc1 | 102
COC(=O)C1=C(C)NC(SCC(=O)Nc2ccccc2)=C(C#N)C1c1ccccc1F (stereo not drawn) | 102
CN1C(=O)/C(=C2\SC(=S)N(c3cccc(C(=O)O)c3)C2=O)c2ccccc21 | 104
COc1cccc2c(=O)n(CC(=O)N3CCCC3)ccc12 | 99
O=C(O)CNC(=S)N(Cc1cccs1)C1CCCCC1 | 101
O=C(COc1ncnc2ccccc12)Nc1ccc(Cl)cc1F | 99

Screening data (PubChem BioAssay)
